# Measurements reported in PubChem BioAssay (NCI).
# Where “and” joins values, the source holds several entries; their conditions need not be identical. Equal values may be shown once. About 83,000 compounds went through this panel and 20% of them were active in at least one assay; those are over-represented in the sample as a whole.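 Single-concentration screen, 48 h exposure, 96-well plates. Endpoint: percent growth. Below 10 = active.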 Calls of active or inactive are those of the source.
# Assays:
# Test in all cases: NCI-60 one-dose screen, 48 h (100 = growth as untreated, 0 = no growth, -100 = all killed)
# Details in all cases: 10 µM unless noted
# DU-145 prostate = tested on: DU-145 prostate
# K-562 leukemia = tested on: K-562 leukemia
# MALME-3M melanoma = tested on: MALME-3M melanoma
# MDA-MB-231 breast = tested on: MDA-MB-231 breast
# RXF 393 renal = tested on: RXF 393 renal
# SF-268 CNS = tested on: SF-268 CNS
# SF-295 CNS = tested on: SF-295 CNS
# SF-539 CNS = tested on: SF-539 CNS
# UACC-257 melanoma = tested on: UACC-257 melanoma
# M14 melanoma = tested on: M14 melanoma
SMILES,growth (DU-145 prostate),growth (K-562 leukemia),growth (MALME-3M melanoma),growth (MDA-MB-231 breast),growth (RXF 393 renal),growth (SF-268 CNS),growth (SF-295 CNS),growth (SF-539 CNS),growth (UACC-257 melanoma),growth (M14 melanoma)
CCc1ccc(OC(=O)CCl)cc1,102% (inactive),102% (inactive),96.9% (inactive),99.4% (inactive),113% (inactive),95.3% (inactive),97.8% (inactive),99% (inactive),103% (inactive),96.3% (inactive)
COc1ccc2oc3cc(NCCN(C)C)ccc3c(=O)c2c1,108% (inactive) and 76.6% (inactive),66.7% (inactive) and 43.2% (inactive),94.8% (inactive) and 81.7% (inactive),83.5% (inactive) and 73.6% (inactive),107% (inactive) and 92.5% (inactive),104% (inactive) and 82.7% (inactive),54.7% (inactive) and 72.1% (inactive),80.7% (inactive) and 84.2% (inactive),86.9% (inactive),96.5% (inactive) and 76.7% (inactive)
CC(=O)Oc1ccc(C2(c3ccc(OC(C)=O)cc3)C(=O)Nc3ccccc32)cc1,89% (inactive) and 89.9% (inactive),78.9% (inactive) and 93.8% (inactive),128% (inactive) and 97.8% (inactive),95.4% (inactive) and 87.4% (inactive),66.4% (inactive) and 76.9% (inactive),96.7% (inactive) and 100% (inactive),71.8% (inactive) and 86.3% (inactive),97.2% (inactive) and 92.2% (inactive),110% (inactive) and 114% (inactive),112% (inactive) and 99.4% (inactive)
Cc1cc(-c2ccc(N=Nc3c(C)nn(-c4ccc(S(=O)(=O)O)cc4)c3O)c(C)c2)ccc1N=Nc1ccc(O)c(C(=O)O)c1,108% (inactive),104% (inactive),111% (inactive),97.2% (inactive),113% (inactive),97.6% (inactive),93.4% (inactive),101% (inactive),101% (inactive),107% (inactive)
CC(C)(C)C1=CC(=O)C(C(C)(C)C)=CC1=O,120% (inactive) and 98.9% (inactive),105% (inactive) and 107% (inactive),94.5% (inactive) and 107% (inactive),107% (inactive) and 109% (inactive),90.2% (inactive) and 105% (inactive),108% (inactive) and 94.3% (inactive),99.6% (inactive) and 104% (inactive),87.3% (inactive) and 108% (inactive),90.5% (inactive) and 85% (inactive),105% (inactive)
Cc1c(O)nc(N)[nH]c1=O,119% (inactive),118% (inactive),109% (inactive),104% (inactive),118% (inactive),123% (inactive),97.4% (inactive),106% (inactive),105% (inactive),98.5% (inactive)
NC(=O)Cc1nc(O)cc(=O)[nH]1,115% (inactive),102% (inactive),103% (inactive),96.5% (inactive),107% (inactive),102% (inactive),96.5% (inactive),101% (inactive),86.4% (inactive),101% (inactive)
Nc1ccc(O)c(C(=O)O)c1,105% (inactive) and 128% (inactive),92.9% (inactive) and 74.2% (inactive),109% (inactive) and 116% (inactive),84.3% (inactive) and 91.9% (inactive) and 109% (inactive),92.4% (inactive) and 115% (inactive) and 127% (inactive),89.5% (inactive) and 104% (inactive) and 110% (inactive),109% (inactive) and 107% (inactive) and 113% (inactive),102% (inactive) and 103% (inactive) and 114% (inactive),109% (inactive) and 110% (inactive),93.8% (inactive) and 104% (inactive) and 95.1% (inactive)
Nc1ccccc1SC(CC(=O)c1ccccc1)c1cccc([N+](=O)[O-])c1 (stereo not given),113% (inactive) and 85.5% (inactive),61% (inactive) and 7.1% (active),123% (inactive) and 86.7% (inactive),86.4% (inactive) and 99.6% (inactive),104% (inactive) and 94.7% (inactive),101% (inactive) and 83.9% (inactive),83.1% (inactive) and 92.3% (inactive),99.6% (inactive) and 105% (inactive),95% (inactive) and 87.7% (inactive),114% (inactive) and 89.9% (inactive)
COc1ccc(CCn2cnn3c(=O)c4ccccc4nc3c2=O)cc1OC,98.2% (inactive) and 117% (inactive),99.9% (inactive) and 102% (inactive),114% (inactive),110% (inactive) and 101% (inactive),103% (inactive) and 115% (inactive),93.8% (inactive) and 108% (inactive),111% (inactive),101% (inactive) and 97.4% (inactive),101% (inactive) and 112% (inactive),94% (inactive) and 106% (inactive)
COC(=O)CCOc1ccccc1,110% (inactive),71.7% (inactive),91.8% (inactive),110% (inactive),89% (inactive),108% (inactive),130% (inactive),101% (inactive),82.8% (inactive),106% (inactive)
Cc1ccc(S(=O)(=O)n2ccnc2)cc1,120% (inactive),123% (inactive),107% (inactive),98.9% (inactive),96.2% (inactive),104% (inactive),102% (inactive),96.7% (inactive),91.5% (inactive),104% (inactive)
O=[N+]([O-])c1ccc(N2CCN=N2)cc1,88.2% (inactive),63.6% (inactive),106% (inactive),80.4% (inactive),109% (inactive),85.8% (inactive),97.1% (inactive),93.4% (inactive),91.5% (inactive),82.7% (inactive)
CCOC(=O)NC(N)=O,111% (inactive) and 119% (inactive),90.7% (inactive) and 110% (inactive),93.3% (inactive),118% (inactive) and 102% (inactive),114% (inactive),106% (inactive) and 119% (inactive),99.9% (inactive) and 93.2% (inactive),95.6% (inactive) and 99.2% (inactive),94% (inactive) and 97.1% (inactive),101% (inactive)
O=C(NC(=O)c1ccc(F)c(Cl)c1)NC1CC1,106% (inactive) and 98.7% (inactive),78.4% (inactive) and 95.9% (inactive),107% (inactive) and 98.9% (inactive),117% (inactive),113% (inactive),103% (inactive),104% (inactive) and 99.5% (inactive),110% (inactive) and 98.4% (inactive),97.3% (inactive) and 103% (inactive),94.7% (inactive) and 109% (inactive)
OCc1ccccc1F,11.4% (inactive),106% (inactive),134% (inactive),86.3% (inactive),77.5% (inactive),95.8% (inactive),72% (inactive),101% (inactive),107% (inactive),90.8% (inactive)
Cc1cc(NC(=O)NC(=O)c2ccccc2N(C)C)ccc1Oc1ncc(Br)cn1,-3.51% (active) and 20.7% (inactive),0.98% (active) and 20.3% (inactive),24.6% (inactive) and 55.2% (inactive),9.21% (active) and 34.1% (inactive),30.2% (inactive) and -1.61% (active),44.8% (inactive) and 63.6% (inactive),35.1% (inactive) and 36.1% (inactive),-8.43% (active) and -14.3% (active),26% (inactive) and 73.5% (inactive),22.8% (inactive) and 17.1% (inactive)
COc1ccc(C(=O)C(O)c2ccc(OC)cc2)cc1 (stereo not given),110% (inactive) and 103% (inactive),101% (inactive) and 103% (inactive),92.2% (inactive) and 103% (inactive),104% (inactive) and 112% (inactive),125% (inactive) and 103% (inactive),103% (inactive) and 101% (inactive),104% (inactive) and 107% (inactive),105% (inactive) and 103% (inactive),104% (inactive) and 101% (inactive),101% (inactive) and 99.9% (inactive)
CCOC(=O)c1ccncc1,104% (inactive),99.3% (inactive),113% (inactive),110% (inactive),107% (inactive),101% (inactive),96.2% (inactive),108% (inactive),116% (inactive),102% (inactive)
N#Cc1c[nH]n2ccnc12,111% (inactive),106% (inactive),106% (inactive),111% (inactive),113% (inactive),107% (inactive),99.8% (inactive),104% (inactive),97.7% (inactive),94.9% (inactive)
C/C(=C\c1ccccc1)C(O)C(=O)c1nc2ccc([N+](=O)[O-])cc2[nH]c1=O (stereo not given),105% (inactive),85.8% (inactive),109% (inactive),90.8% (inactive),109% (inactive),98.1% (inactive),93.3% (inactive),102% (inactive),81.2% (inactive),92.3% (inactive)
